TRPM1 prom inh: inhibitors of MITF-dependent TRPM1 promoter reporter, primary screen, cell-based, SK-MEL-5, single point, luciferase; SK-MEL-5 TRPM1 promoter luciferase, 24 h; inhibition, % at 12.5 µM; AID 488899, 2010; 330,000 tested, 0.83% active;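 active means mean inhibition across replicates of 60% or more, whatever share of single replicates reaches that level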
HIF-2a inh: HIF-2a reporter inhibitors, primary screen, luminescence, 786-0 RCC cells; 360,000 tested, 0.72% active; 786-0 RCC cells HIF-2a reporter, luciferase luminescence, overnight; inhibition, % at 18.8 µM;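 active means inhibition of the luminescence signal of 40% or more relative to plate controls, in a single-dose primary screen at 18.75 µM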
LMP1 NFkB inh: EBV LMP1-driven NF-kappaB luciferase reporter inhibitors, primary screen, cell-based, luminescence, single point. 350,000 tested, 0.69% active. LMP1-induced NF-kappaB luciferase reporter cells. inhibition, % at 12.5 µM. AID 504558, 2011; in the data active means inhibition above about 41%;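 further: 0% = neutral control wells and 100% = reference inhibitor control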
KKLEB cytotox: cytotoxicity in KKLEB CF airway cells, primary screen, cytotoxicity control for CF NF-kB inhibitor project, cell-based, uHTS, fluorescence assay plates. KKLEB CF airway cells viability, ATPlite luminescence, overnight; stronger effect = lower value; cells stimulated with P. aeruginosa culture filtrate. activity change (cytotoxicity), % at 5 µM. 360,000 tested, 0.36% active;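 active means corrected activity change at or below -50% at 5 µM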
Peg3 prom inh: Peg3 promoter-driven luciferase inhibitors, primary screen, cell-based, HeLa, luciferase luminescence. HeLa PEG-Prom luciferase reporter, overnight. inhibition, % at 20 µM. 360,000 tested, 1.7% active. AID 588405, 2011;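 active means inhibition of at least 50% at 20 µM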
CF NFkB block: inhibitors of PAF-induced NF-kB signaling, primary screen, cell-based, GFP fluorescence, uHTS; inhibition, % at 5 µM; 360,000 tested, 0.86% active; KKLEB NF-kB-GFP reporter, GFP fluorescence overnight;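 active means at least 50% inhibition at 5 µM, scaled per plate between neutral and stimulator controls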;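 further: PAF is a Pseudomonas aeruginosa culture filtrate used as stimulus; plate controls were PAF-stimulated DMSO wells for no effect and unstimulated DMSO wells for full effect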
Starred values were filed as active, the others as inactive; u = inconclusive; x = no result shown. Hits are enriched below; roughly 3% of the tested compounds scored in any of these assays.

SMILES	TRPM1 prom inh	HIF-2a inh	LMP1 NFkB inh	KKLEB cytotox	Peg3 prom inh	CF NFkB block
Nc1ccc(O)c2c(=O)cc(-c3ccccc3Cl)oc12	-112	-262	-8	-11	-239	11
O=[N+]([O-])c1ccc(C=CC=Cc2ccccc2)cc1	x	-241	-33	11	-255	-47
O=C(NCc1ccncc1)[C@@H]1CCCN1C(=O)[C@H]1CCCN1C(=O)c1ccccc1	x	7	x	x	x	x
COc1cc(C(=O)Nc2ccc3c(c2)Cc2cc(NC(=O)c4cc(OC)c(OC)c(OC)c4)ccc2-3)cc(OC)c1OC	13	5	3	-77*	23	68*
CCc1ccc(OCC(=O)O/N=C(\N)c2ccccn2)cc1	x	-258	x	-24	-345	19
CCOc1ccc(-c2cc(C(=O)NC3CCCCC3)[nH]n2)c(C)c1	x	-145	x	10	-130	-13
Cc1cc2nc(-c3ccc(SCC(=O)N4CCc5ccccc54)nc3)[nH]c2cc1C	-20	-211	-13	-52*	114*	29
O=[N+]([O-])c1cccc(S(=O)(=O)Nc2ccccn2)c1	x	11	-1	-3	-9	-5
O=C(N/N=C/c1cccc2ccccc12)c1cc(C2CC2)[nH]n1	-52	-164	53*	-3	-64	-22
Cc1ccc(CCNC(=O)Cc2ccc(NC3=NC4CS(=O)(=O)CC4S3)cc2)cc1 (stereo not drawn)	-5	12	85*	22	17	-6
CC(O)c1nc2ccccc2n1C/C=C/c1ccccc1 (stereo not drawn)	8	3	-5	13	12	10
CC1=CC(=O)C(Sc2ccc(C)cc2)=CC1=O	x	10	-8	-36	60*	80*
Cc1ccccc1NC(=O)Nc1nc(CN(C)C)cs1	x	-3	x	8	-28	-22
CCN(CC)Cc1cc(Nc2c3ccccc3nc3c4ccccc4n(C)c23)cc(CN(CC)CC)c1O	78*	-5	-23	17	102*	-88
CCOc1ccccc1C=NNC(=O)C1CC1	-3	5	8	2	3	-6
CCCCNC(=O)C(NC(=O)c1cccc2ccccc12)C(=O)c1ccccc1 (stereo not drawn)	x	-5	x	-10	4	-8
CC1=C([N+](=O)[O-])C(c2cccc(Br)c2)C2=C(N1)c1ccccc1C2=O (stereo not drawn)	61*	17	-4	-56*	38	35
Brc1ccc2c(c1)-c1ccccc1C1=NCCN12	x	-56	17	-6	87*	-177
CCC(=O)Nc1nc(C)c(-c2csc(Nc3cccc(C(=O)O)c3)n2)s1	3	-14	10	10	-39	4
CCOC(=O)/C=C(\C)Sc1cc(=O)oc2ccccc12	19	3	50*	-34	13	37
Cc1ccc(NC(=O)c2ccc([N+](=O)[O-])o2)cc1C	22	-17	-61	-63*	97*	82*
CC1=C(C(=O)N2CCOCC2)CC(CC(=O)NCCCCc2ccccc2)C(=O)N1CCC1=CCCCC1 (stereo not drawn)	x	0	-8	-2	13	0
CC[C@]12C(=O)N(C)C[C@H]([C@@H]3C(=O)N(Cc4ccccc4)C(=O)[C@@H]31)N2C(=O)c1ccc(F)cc1	-3	3	-8	9	3	5
CN(C)CCCNc1cc(O)c2ncccc2c1	55	17	-4	-1	81*	35
COc1ccc2nc(C)cc(SCC(=O)N/N=C/c3cccc4ccccc34)c2c1	u	-7	29	-42	60*	45
SMILES	TRPM1 prom inh	HIF-2a inh	LMP1 NFkB inh	KKLEB cytotox	Peg3 prom inh	CF NFkB block
C[C@H]1C(=O)N(C)CCN1C(=O)c1ccc(OC2CCN(CCc3ccccc3)CC2)cc1	x	0	7	4	12	-18
CC(/C=N/NC(=O)c1cc(-c2ccncc2)nc2ccccc12)=C\c1ccco1	68*	25	6	-36	0	49
COc1cc(CN(C)C)cc(C=O)c1O	6	13	2	2	3	16
COc1cccc(C2=CC(=O)C[C@H](c3ccc4c(c3)OCO4)C2)c1	4	-14	48*	3	10	5
CCCCN(C(=O)c1ccc(N(C)S(=O)(=O)c2ccc(C)cc2)cc1)c1c(N)n(CC(C)C)c(=O)[nH]c1=O	-10	3	-8	3	7	6
CCCCCCN1C[C@@H](O)[C@H](n2cc(C3CC3)nn2)C[C@@H]1c1ccc(C)cc1	x	6	-2	-2	8	2
O=C(Nc1nnc(SCC(=O)N2CCCc3ccccc32)s1)c1ccc2ccccc2c1	-49	-179	30	-50*	-210	5
CCOC(=O)C1(C)CCCN1C(=O)c1cc(F)ccc1C (stereo not drawn)	x	5	x	18	9	-6
O=c1[nH]cnc2c1ncn2[C@@H]1O[C@H](CO)[C@@H](O)[C@H]1O	9	-9	80*	0	-4	10
O=C(Nc1ccc(OC(F)(F)F)cc1)c1[nH]ncc1[N+](=O)[O-]	70*	7	-10	-10	-66	31
O=C(NCc1ccccc1F)c1ccc2c(c1)OCO2	-24	-23	1	12	-36	-3
O=C(Nc1nc(-c2ccccc2)cs1)c1ccc2c(=O)n3c(nc2c1)CCCCC3	56	-60	32	16	74*	4
Cc1cccc(-n2c(SCC(=O)N3CCCC3)nc3n[nH]c(C)c3c2=N)c1	29	0	-2	-11	33	15
O=c1[nH]c(NC2CCN(S(=O)(=O)c3ccccc3C(F)(F)F)CC2)nc2c1CCCC2	71*	11	53*	9	4	15
CC(=O)O[C@]1(C(C)=O)CC[C@H]2[C@@H]3C=C(C)C4=CC(=O)CC[C@@H]4[C@H]3CC[C@@]21C	4	11	52*	-10	14	6
O=C(CCCOc1ccccc1)N1CCN(c2ccccc2)CC1	-55	-168	86*	9	-237	2
Cc1cccc(C)c1N/C=C/c1onc(C)c1[N+](=O)[O-]	-15	0	-9	-2	18	8
Cc1ccc2nc(-c3cccc(SC4CCCCC4)c3)c(NCc3ccccc3)n2c1	0	-45	2	-9	67*	39
COc1ccc(CNC(=O)C(c2ccc(C)o2)N(Cc2cccs2)C(=O)Cc2cccs2)cc1 (stereo not drawn)	11	5	-2	3	60*	10
